In PubChem BioAssay (NCATS) one finds Potency data, which are given here for 38 compounds.

The structures appear in SMILES notation. Records with an inconclusive call do not appear. A call without a number means that no potency is given here. Active and inactive are the calls of the source. The call rests on the fitted dose curve.

The nature of this experiment: Cytotoxicity counterscreen for inhibitors of SARS-CoV-2 cell entry (AID 1645845). Further: nearly all actives have a fitted effect of over 50% in size. To be noted: cell viability (SARS-CoV-2 entry assay cells); series mostly up to 57.1 µM. Summed up:
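Counterscreen run in the same HEK293-ACE2 line as the pseudotyped-particle entry assay, without particles. Viability after 48 h at 37 C was read as ATP luminescence, scaled between cell-containing and cell-free wells.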
In general terms: Counterscreens check selectivity or assay interference.
With `CN(C)C(=O)Oc1ccc[n+](C)c1`, the Potency result is “inactive”.

With `Cc1ccsc1/C=C/C1=NCCCN1C`, the Potency result is “inactive”.

Take `O=C(O)CCCC[C@@H]1SC[C@@H]2NC(=O)N[C@@H]21`: the Potency result is “inactive”.

Regarding `Cc1c[nH]c2ccccc12`, the Potency result was “inactive”.

`Cc1ccc(C(=O)c2ccc(CC(=O)O)n2C)cc1`: the Potency entry is “inactive”.

Turning to `NC(=O)NC(=O)Cc1ccccc1`, the Potency entry was “inactive”.

Consider `CCOC(=O)c1ccc(OCCN2C[C@H](O)[C@@H](O)[C@H](O)[C@H]2CO)cc1`, for which the Potency entry is “inactive”.

As for `O=C(N[C@H](CO)[C@H](O)c1ccc([N+](=O)[O-])cc1)C(Cl)Cl`, the Potency result is “inactive”.

Consider `CN(CC1(C)CCCO1)S(=O)(=O)c1ccc(Cl)c(S(N)(=O)=O)c1` (stereo not drawn), for which the Potency result is “inactive”.

For the compound `Cc1ccccc1OCC(O)CO` (stereo not drawn), the Potency entry is “inactive”.

As for `CN1C(CSCC(F)(F)F)Nc2cc(Cl)c(S(N)(=O)=O)cc2S1(=O)=O` (stereo not drawn), the Potency entry was “inactive”.

For `CC(CCc1ccccc1)NCC(O)c1ccc(O)c(C(N)=O)c1` (stereo not drawn), the Potency result was “inactive”.

In the case of `Cc1c(NC(=O)c2cccnc2)c(=O)n(-c2ccccc2)n1C`, the Potency entry was “inactive”.

In the case of `COc1cc(OC)c(C(=O)CCCN2CCCC2)c(OC)c1`, the Potency result was “inactive”.

As to `c1ccc(-c2nc[nH]c2-c2ccccc2)cc1`, the Potency result was “inactive”.

As to `Cc1cccc(C)c1NC(=O)CC12CCCN1CCC2`, the Potency result is “inactive”.

With `CCCN1CCCC[C@H]1C(=O)Nc1c(C)cccc1C`, the Potency entry is “inactive”.

Turning to `CCOc1cc(CC(=O)N[C@@H](CC(C)C)c2ccccc2N2CCCCC2)ccc1C(=O)O`, the Potency result was “inactive”.

On to `CC12CCC(CC1)C(C)(C)O2`, for which the Potency entry is “inactive”.

Take `Nc1ncnc2nc[nH]c12`: the Potency entry is “inactive”.

Turning to `Cc1oc(=O)oc1CN1CCN(c2cc3c(cc2F)c(=O)c(C(=O)O)c2n3C(C)S2)CC1` (stereo not drawn), the Potency entry was “inactive”.

For the compound `CCOc1ccc(NC(=O)CC(C)O)cc1` (stereo not drawn), the Potency result was “inactive”.

In the case of `CC(=O)SCC(CC(=O)c1ccc(C)cc1)C(=O)O` (stereo not drawn), the Potency entry was “inactive”.

For the compound `CCOC(=O)[C@H](CCc1ccccc1)N[C@@H](C)C(=O)N1CCC[C@H]1C(=O)O`, the Potency entry is “inactive”.

Regarding `C=CCc1ccc(O)c(OC)c1`, the Potency entry was “inactive”.

As for `CCC(C(=O)NC(=O)NC(C)=O)c1ccccc1` (stereo not drawn), the Potency result is “inactive”.

For the compound `CN1C[C@H](C(=O)N[C@]2(C)O[C@@]3(O)[C@@H]4CCCN4C(=O)[C@H](Cc4ccccc4)N3C2=O)C=C2c3cccc4[nH]cc(c34)C[C@H]21`, the Potency entry was “inactive”.

As to `CC(=O)OCC1=C(C(=O)O)N2C(=O)[C@@H](NC(=O)Cc3cccs3)[C@H]2SC1`, the Potency entry was “inactive”.

`O=C(c1ccccc1)C(O)c1ccccc1` (stereo not drawn): the Potency result was “inactive”.

On to `COc1cccc(OC)c1C(=O)N[C@@H]1C(=O)N2[C@@H]1SC(C)(C)[C@@H]2C(=O)O`, for which the Potency entry is “inactive”.

As to `O=S(=O)(O)c1ccc2nc(-c3ccccc3)[nH]c2c1`, the Potency result is “inactive”.

As for `CC(C)(C)NC[C@H](O)COc1cccc2c1CCCC2=O`, the Potency result is “inactive”.

Consider `COc1ccc(C2CNC(=O)C2)cc1OC1CCCC1` (stereo not drawn), for which the Potency result is “inactive”.

`CC(C)(Oc1ccc(Cl)cc1)C(=O)OCCCOC(=O)C(C)(C)Oc1ccc(Cl)cc1`: the Potency entry is “inactive”.

Consider `O=C(Oc1ccccc1)c1ccccc1O`, for which the Potency result is “inactive”.

As to `CC(=O)Nc1ccc(S(=O)(=O)Nc2cc(C)on2)cc1`, the Potency entry was “inactive”.

Turning to `CCCCC(=O)OCC(=O)[C@H]1[C@H](C)C[C@H]2[C@@H]3C[C@H](F)C4=CC(=O)C=C[C@]4(C)[C@@]3(F)[C@@H](O)C[C@@]21C`, the Potency entry was “inactive”.

Turning to `COc1cc2c3cc1Oc1cc(ccc1O)C[C@@H]1c4c(cc(OC)c(O)c4Oc4ccc(cc4)C[C@@H]3N(C)CC2)CC[N+]1(C)C`, the Potency result is “inactive”.
